In PubChem BioAssay (NCI):
This is part of a sample that, as a whole, favours compounds with a hit. Of some 83,000 tested, about 20% had one in any assay.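 Results are percent growth after 48 hours of single-concentration exposure. 100 means growth as in untreated cells, lower positive values show inhibition; negative values down to -100 show cell death.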 Values without a mark were called inactive. Activity calls are given as the source filed them. Rule for the calls: active = growth percent below 10; inactive = the rest.

Test system: MDA-MB-435 melanoma
Assay: NCI-60 one-dose screen, 48 h (100 = growth as untreated, 0 = no growth, -100 = all killed)
Conditions: 10 µM unless noted

Row | SMILES | growth
1 | CC1(C)CC[C@]2(C(=O)O)CC[C@]3(C)C(=CCC4[C@@]5(C)C[C@@H](O)[C@@H]6OC(c7cccc(Br)c7)OC[C@@]6(C)C5CC[C@]43C)C2C1 (stereo partly drawn) | 61.2%
2 | CCOC(=O)/C=C/c1cccc2c1C(=O)NC(C)(c1cc3cc(Br)ccc3oc1=O)N2 (stereo not drawn) | 54.7%
3 | COc1cc(OC)c2c3nc4cc(C)c(C)cc4nc3n(CCN(C)C)c2c1 | 87.8%
4 | COc1ccc(N2N=C(c3ccc4c(c3)OCO4)CC2c2cccc(NC(=O)CCCNS(=O)(=O)c3ccc(F)cc3)c2)cc1 (stereo not drawn) | 63.2%
5 | Cc1ccc(NC(=O)CN2CCN(c3ncnc4c3cnn4-c3ccccc3)CC2)cc1 | 94.2%
6 | CN(C)CCn1c2ccccc2c2nc3cc4ccccc4cc3nc21 | -67% (active)
7 | Cc1ccc(C2CC(c3ccc(S(=O)(=O)NCCNc4nc(Nc5ccc(F)cc5)nc(N(C)C)n4)cc3)=Nc3c(N)nc(N)nc3N2)cc1 (stereo not drawn) | 55.2%
8 | O=c1onc(-c2cc3ccccc3nc2Cl)n1-c1cccc2ccccc12 | -11.8% (active)
9 | CCCS(=O)(=O)N1CCCC(C(=O)Nc2nc3ccc(NC(=O)c4ccc(F)c(OC)c4F)cc3s2)C1 (stereo not drawn) | 36.4%
10 | CN(C)c1nc(NCCNS(=O)(=O)c2ccc(C(=O)/C=C/c3ccc(F)cc3)cc2)nc(Nc2ccc(F)cc2)n1 | -92.6% (active)
11 | O=C(CCN1C(=O)/C(=C/c2ccc(F)cc2)SC1=S)N1CCOCC1 | 73.5%
12 | O=c1[nH]c2ccccc2cc1CSc1nccc(-c2ccc3ccccc3c2)n1 | 17.3%
13 | CC(=O)Nc1ccc(-n2cnc3ccc(-c4ccc(O)cc4)cc32)cc1 | 44.7%
14 | CC(C)Sc1nc(NCCc2c[nH]c3ccccc23)c(C#N)c(-c2ccc(F)cc2)n1 | 58.7%
15 | CC(=O)c1c(N)c(C#N)cn1-c1ccc(Cl)cc1Cl | 102%
16 | C#CCOc1ccc(/C=N/Nc2nc(-c3ccc(Cl)cc3)cs2)cc1OC | 44.1%
17 | C/C(=N\N=C1/C(=O)Nc2ccc(Cl)cc21)c1ccc2c(c1)Nc1ccccc1S2 | -35.2% (active)
18 | CC12CC[C@@H]3[C@]4(C)COC(c5c(F)cccc5F)O[C@@H]4CC[C@@]3(C)[C@@H]1CC(C1=CCOC1=O)O2 (stereo partly drawn) | 86.1%
19 | NC(=S)Nc1cccc(NC(N)=S)c1 | 97.3%

Row | SMILES | growth
20 | Cc1ccc([C@H]2C(C(=O)c3ccc(Cl)cc3)C3(N[C@@H]2c2ccccc2)C(=O)Nc2ccc(Br)cc23)cc1 (stereo partly drawn) | 67.6%
21 | CC(=O)OC[C@@]1(C)C2CC[C@]3(C)C(CC=C4C5CC(C)(C)CC[C@]5(C(=O)Nc5cccc(C)c5)CC[C@]43C)[C@@]2(C)C[C@@H](OC(C)=O)[C@@H]1OC(C)=O (stereo partly drawn) | 48.2%
22 | CCCSc1nc(NCCc2c[nH]c3ccccc23)c(C#N)c(-c2ccc(F)cc2)n1 | 72.9%
23 | Clc1ccc(-c2ccc(OCCCN3CCN(c4ccncc4)CC3)cc2)cc1 | 33.5%
24 | COc1ccc(C2(SCCNCc3cc(N(C)C)ccn3)c3ccccc3C=Cc3ccccc32)cc1 | -33% (active)
25 | COc1ccc(C2=NN(C(C)=O)C(c3ccc(OCc4ccc(Cl)cc4)c(OC)c3)C2)cc1OC (stereo not drawn) | 43%
26 | CCN(CC)c1ccc(/C=N/Nc2nc(-c3ccc(C)cc3)cs2)c(O)c1 | 96.7%
27 | COc1ccc2[nH]cc(-c3nnc(N)nc3-c3cn(C)c4ncc(Br)cc34)c2c1 | 81.9%
28 | N/C(=N\c1nc2ccccc2s1)NC(=O)Nc1ccc(Cl)cc1Cl | -97.3% (active)
29 | O=C(COc1ccc(NC(=O)Nc2ccc(Cl)c(Cl)c2)cc1)N=Nc1c(O)[nH]c2ccc(Cl)cc12 | -61.4% (active)
30 | CC(=O)Nc1ccc(-n2cnc3cc(-c4ccc(O)cc4)ccc32)cc1C(F)(F)F | 3.5% (active)
31 | COc1ccc2c(c1)C(=N/N=C(\C)c1ccc(OC)c(S(N)(=O)=O)c1)C(=O)N2 | 96.1%
32 | Cc1ccc2c(c1)nc(-c1ccccc1)n2CC(=O)N=Nc1c(O)[nH]c2ccc(Br)cc12 | -33.4% (active)
33 | C=CC(=O)Nc1ccc(C)c(Oc2ccc(Cl)cc2)c1 | 43.9%
34 | COc1cc2oc(-c3cccc(C(=O)Nc4cccc([N+](=O)[O-])c4)c3)cc(=O)c2c(OC)c1OC | 39.4%
35 | COc1ccc2oc3c4[nH]c5ccccc5c4c4c(c3c2c1)C(=O)N(C(=O)OC(C)(C)C)C4=O | -26.4% (active)
36 | CC(=O)OC[C@@]1(C)C2CC[C@]3(C)C(CC=C4C5CC(C)(C)CC[C@]5(C(=O)Nc5ccc(F)cc5)CC[C@]43C)[C@@]2(C)C[C@@H](OC(C)=O)[C@@H]1OC(C)=O (stereo partly drawn) | 44.2%
37 | CC1(C)CC[C@]2(C(=O)O)CC[C@]3(C)C(=CCC4[C@@]5(C)C[C@@H](O)[C@@H]6OC(c7ccccc7Br)OC[C@@]6(C)C5CC[C@]43C)C2C1 (stereo partly drawn) | 28%
38 | Nc1nc(C(F)(F)F)cs1 | 100%
